Anthrax LF prot – blocks Bacillus anthracis lethal factor protease; 360,000 tested, 0.12% active; inhibition, % at 10 µM; multiplex microsphere protease cleavage assay, LF; P15917
Target sequence (P15917 whole entry, looked up): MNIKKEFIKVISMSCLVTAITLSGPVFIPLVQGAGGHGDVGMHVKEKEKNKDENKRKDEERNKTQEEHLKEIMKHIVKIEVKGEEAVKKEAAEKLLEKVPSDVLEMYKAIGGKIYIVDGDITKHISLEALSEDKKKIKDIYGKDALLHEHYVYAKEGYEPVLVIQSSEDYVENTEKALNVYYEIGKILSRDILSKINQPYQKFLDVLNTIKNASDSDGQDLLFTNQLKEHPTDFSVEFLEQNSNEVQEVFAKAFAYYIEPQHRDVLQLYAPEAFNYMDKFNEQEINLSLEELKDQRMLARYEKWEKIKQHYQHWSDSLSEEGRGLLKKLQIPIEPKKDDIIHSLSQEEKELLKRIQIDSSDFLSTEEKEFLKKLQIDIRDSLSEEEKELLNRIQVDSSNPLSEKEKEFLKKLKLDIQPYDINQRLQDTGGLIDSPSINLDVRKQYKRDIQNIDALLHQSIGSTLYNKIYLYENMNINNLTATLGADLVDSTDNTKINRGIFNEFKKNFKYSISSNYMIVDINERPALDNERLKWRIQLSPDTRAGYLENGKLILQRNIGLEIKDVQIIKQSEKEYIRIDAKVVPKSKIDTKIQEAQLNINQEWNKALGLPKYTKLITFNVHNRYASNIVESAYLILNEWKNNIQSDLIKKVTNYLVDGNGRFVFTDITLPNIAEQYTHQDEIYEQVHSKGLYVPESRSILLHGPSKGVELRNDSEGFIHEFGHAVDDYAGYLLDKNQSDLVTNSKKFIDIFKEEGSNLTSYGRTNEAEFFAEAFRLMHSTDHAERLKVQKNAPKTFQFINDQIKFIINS
Autofluor counter – compound fluorescence in toxin protease inhibitor counterscreen; fluorescence intensity (no concentration beside the values); compound autofluorescence counterscreen, microsphere flow cytometry; hits give high values; 360,000 tested, 3.1% active; in the data active = fluorescence intensity above about 16000; inconclusive = no clear call, values can overlap the other calls
BoNT-A LC inh2 – inhibitors of Botulinum neurotoxin A light chain protease. multiplex microsphere protease substrate cleavage, flow cytometry. inhibition, % at 10 µM. 360,000 tested, 0.17% active. AID 588499
BoNT-F LC inh – BoNT F light chain protease inhibition; Multiplex microsphere protease cleavage assay, flow cytometry; inhibition, % at 10 µM; 360,000 tested, 0.22% active; AID 588497; in the data active = inhibition above about 35%, passing the limit was not always enough; inconclusive = no clear call, values can overlap the other calls
PriA SSB inh – K. pneumoniae PriA-SSBct interaction inhibition. AlphaScreen SSBct-PriA binding, biotinylated peptide. inhibition, % at 33 µM. 430,000 tested, 0.6% active; in the data active = inhibition mostly above about 37%, no sharp cut-off; inactive = mostly below about 20%
Hits are given with their value; ! = not confirmed by another sample. In the library only some 3.1% were active in any assay of this set; here they are far more common. Rule as the data show it, unless noted: active = inhibition above about 30%; inconclusive = no clear call, values can overlap the other calls; inactive = below that.

`CCCCc1ccc(S(=O)(=O)c2cnc(SCC(=O)Nc3cccc(C)c3)[nH]c2=O)cc1` gave PriA SSB inh inactive.
Cc1ccc(NC(=O)C(Cc2ccccc2)NC(=O)c2ccco2)cc1 (stereo unspecified) was read as Anthrax LF prot inactive, Autofluor counter 23460, BoNT-A LC inh2 inconclusive, BoNT-F LC inh inactive and PriA SSB inh inactive.
`Cc1cccc(N2CCN(S(=O)(=O)c3cccc4nonc34)CC2)c1C` gave Anthrax LF prot inactive, Autofluor counter inactive, BoNT-A LC inh2 inactive, BoNT-F LC inh inactive and PriA SSB inh 39.
Screening O=C(O)c1ccc(NC(=S)NC(NC(=O)c2ccco2)C(Cl)(Cl)Cl)cc1 (stereo unspecified) returned Anthrax LF prot inactive, Autofluor counter 25206, BoNT-A LC inh2 inactive, BoNT-F LC inh inactive and PriA SSB inh inactive.
`Brc1ccc(-c2cn3nc4c(nc3n2)CCCC4)cc1` gave Anthrax LF prot inactive, Autofluor counter inactive, BoNT-A LC inh2 inactive, BoNT-F LC inh inactive and PriA SSB inh inactive.
For CCOc1cccc(OCCCCN2CCCCC2)c1 the results were Anthrax LF prot inactive, Autofluor counter inactive, BoNT-A LC inh2 inactive, BoNT-F LC inh inactive and PriA SSB inh inactive.
`CCCCC(CC)C(=O)NCCc1ccc(S(N)(=O)=O)cc1` (stereo unspecified) gave Anthrax LF prot inactive, Autofluor counter 23826, BoNT-A LC inh2 inactive, BoNT-F LC inh inactive and PriA SSB inh inactive.
Screening COc1ccc(N2CCN(S(=O)(=O)c3c(C)c(C)cc(C)c3C)CC2)cc1 returned PriA SSB inh inactive.
`CCN1CCCCC(=NO)C(=NO)CCCC1` gave PriA SSB inh inactive.
Screening COC1=C(Nc2ccc(C)cc2)C(=O)c2ccccc2C1=O returned Anthrax LF prot inactive, Autofluor counter inactive, BoNT-A LC inh2 inactive, BoNT-F LC inh inactive and PriA SSB inh 90.
COc1ccc2nc(NC(=O)CN(c3ccc(C)cc3)S(=O)(=O)c3c(C)nn(C)c3C)sc2c1 was read as Anthrax LF prot inactive, Autofluor counter 20805, BoNT-A LC inh2 inactive, BoNT-F LC inh inactive and PriA SSB inh inactive.
O=C1N=C(N2CCCC2)S/C1=C\C=C\c1ccccc1 was read as Anthrax LF prot inactive, Autofluor counter inactive, BoNT-A LC inh2 inactive, BoNT-F LC inh 41 and PriA SSB inh inactive.
For CCC(Sc1nc(C)cc(=O)[nH]1)C(=O)Nc1nc(-c2ccccc2)cs1 (stereo unspecified) the results were Anthrax LF prot inactive, Autofluor counter 22493, BoNT-A LC inh2 inactive, BoNT-F LC inh inactive and PriA SSB inh inactive.
O=C(CCc1nc2ccccc2[nH]1)Nc1ccc2c(c1)OCO2 was read as Anthrax LF prot inactive, Autofluor counter inactive, BoNT-A LC inh2 inactive, BoNT-F LC inh inactive and PriA SSB inh inactive.
For COC(=O)Cn1c2ccc(F)cc2c2nc(C)sc21 the results were Anthrax LF prot inactive, Autofluor counter 22219, BoNT-A LC inh2 inactive, BoNT-F LC inh inactive and PriA SSB inh inactive.
For Cc1nnc(C2CCN(C(=O)c3ccc(=O)n(C)n3)CC2)s1 the results were PriA SSB inh inactive.
O=[N+]([O-])c1cc(Cl)cc(/C=N/NC(=S)Nc2ccc(S(=O)(=O)N3CCOCC3)cc2)c1O was read as Anthrax LF prot inactive, Autofluor counter inactive, BoNT-A LC inh2 inactive and BoNT-F LC inh inactive.
`CCc1ccc(NC(=O)c2ccnc(C(C)(C)C)c2)cc1` gave Anthrax LF prot inactive, Autofluor counter 24202, BoNT-A LC inh2 inactive, BoNT-F LC inh inactive and PriA SSB inh inactive.
NC(=O)C1CCN(C(=O)c2cnn(-c3ccccc3)c2NC(=O)c2ccco2)CC1 was read as Anthrax LF prot inactive, Autofluor counter inactive, BoNT-A LC inh2 inactive, BoNT-F LC inh inactive and PriA SSB inh inactive.
`O=C(COc1ccc(Cl)cc1)Nc1ccc2c(c1)nc1n2CCOC1` gave Anthrax LF prot inactive, Autofluor counter inactive, BoNT-A LC inh2 inactive, BoNT-F LC inh inactive and PriA SSB inh inactive.
`NC(=O)c1cc(N2C(=O)C3CC=CCC3C2=O)ccc1N1CCCCC1` (stereo unspecified) gave Anthrax LF prot inactive, Autofluor counter 23233, BoNT-A LC inh2 inactive, BoNT-F LC inh inactive and PriA SSB inh inactive.
CCCN(CCC)S(=O)(=O)c1ccc(C(=O)Nc2ccc3sc(SC)nc3c2)cc1 was read as PriA SSB inh inactive.
Screening Cc1nn(C(C)C)c(C)c1S(=O)(=O)NCC(C)(O)c1cc2ccccc2s1 (stereo unspecified) returned PriA SSB inh inactive.
`CCOc1ccccc1S(=O)(=O)N1CC(c2nc(-c3cccc(C(=O)NC)c3)no2)C1` gave PriA SSB inh inactive.
CCCCCCNc1cc(C)oc(=O)c1C(C)=O was read as Anthrax LF prot inactive, Autofluor counter inactive, BoNT-A LC inh2 inactive, BoNT-F LC inh inactive and PriA SSB inh inactive.
For O=S(=O)(Nc1ccccn1)c1ccc(Cl)cc1 the results were Anthrax LF prot inactive, Autofluor counter 23792, BoNT-A LC inh2 inactive, BoNT-F LC inh inactive and PriA SSB inh inactive.
Screening CCSc1ccc(CC(=O)Nc2sc3c(c2C#N)CCN(C(C)=O)C3)cc1 returned PriA SSB inh inactive.
For Cn1nc(C(=O)N2CCC(Cn3ccnc3)CC2)ccc1=O the results were PriA SSB inh inactive.
Screening Cc1cc2oc(C(=O)N(Cc3ccc(N(C)C)cc3)CC3CCCO3)c(C)c2cc1C (stereo unspecified) returned Anthrax LF prot inactive, Autofluor counter inactive, BoNT-A LC inh2 inactive, BoNT-F LC inh inactive and PriA SSB inh 50.
Cc1ccccc1-n1cnnc1CN1CCN(C(=O)c2cccs2)CC1 was read as PriA SSB inh inactive.
Screening CCOC(=O)N1CCN(C(=O)c2cc(C)c3c(C)nn(-c4ccccc4)c3n2)CC1 returned Anthrax LF prot inactive, Autofluor counter 23022, BoNT-A LC inh2 inactive, BoNT-F LC inh inactive and PriA SSB inh inactive.
For Cc1cccc(OCCSc2nnc(-c3ccoc3C)n2C)c1 the results were Anthrax LF prot inactive, Autofluor counter 20328, BoNT-A LC inh2 inconclusive, BoNT-F LC inh inactive and PriA SSB inh inactive.
Screening Cc1cc(C)cc(NC(=O)c2cc(S(=O)(=O)NCc3ccco3)ccc2F)c1 returned Anthrax LF prot inactive, Autofluor counter 21467, BoNT-A LC inh2 inactive, BoNT-F LC inh inactive and PriA SSB inh inactive.
`CC1CN(S(=O)(=O)N(C)C)CCN1S(=O)(=O)N(C)C` (stereo unspecified) gave Anthrax LF prot inactive, Autofluor counter 19855, BoNT-A LC inh2 inactive, BoNT-F LC inh inactive and PriA SSB inh inactive.
Screening O=C1CC(c2ccccc2)CC(O)=C1C=NCCN1CCN(C(=O)Nc2ccccc2)CC1 (stereo unspecified) returned Anthrax LF prot inactive, Autofluor counter 22422, BoNT-A LC inh2 inactive, BoNT-F LC inh inactive and PriA SSB inh inactive.
Nc1c(-c2ccccc2)cnn1-c1cccc([N+](=O)[O-])c1 was read as Anthrax LF prot inactive, Autofluor counter 17591, BoNT-A LC inh2 inactive, BoNT-F LC inh inactive and PriA SSB inh inactive.
COC(=O)c1ccc(NC(=O)C(=O)NCCc2csc(-c3cccc(F)c3)n2)cc1 was read as PriA SSB inh inactive.
`Cc1nc2cc(-c3ccccc3)nn2c(C)c1CCC(=O)N1CCC2(CC1)OCCO2` gave Anthrax LF prot inactive, Autofluor counter 16588, BoNT-A LC inh2 inactive, BoNT-F LC inh inactive and PriA SSB inh inactive.
Screening Nc1c(-c2ccc(Cl)cc2)cnn1-c1cccc([N+](=O)[O-])c1 returned Anthrax LF prot inactive, Autofluor counter inactive, BoNT-A LC inh2 inactive, BoNT-F LC inh inactive and PriA SSB inh inactive.
`N#Cc1c2n(c3c(=O)n(Cc4ccccc4Cl)cnc13)CCCCC2` gave Anthrax LF prot inactive, Autofluor counter inactive, BoNT-A LC inh2 inactive, BoNT-F LC inh inactive and PriA SSB inh inactive.
For COC(=O)c1ccc(NC(=O)c2ccc(C)cc2)o1 the results were Anthrax LF prot inactive, Autofluor counter inactive, BoNT-A LC inh2 inactive, BoNT-F LC inh inactive and PriA SSB inh inactive.
Screening Cc1cc(C=NNC(=O)c2ccsc2)c(C)n1-c1cnccn1 returned PriA SSB inh inactive.
